Reference: PubChem BioAssay (NCATS)
Records with an inconclusive call do not appear. Where a call stands in place of a potency, no number is given. A number with no mark means an inactive call. Active and inactive are the calls of the source. The call rests on the fitted dose curve; in most records, active means well fitted curve in the direction sought with a large enough effect; inconclusive means small, poorly fitted or top-dose-only effect, or another doubt; inactive means no such curve, though single readings can be large; an effect the other way counts as inactive or inconclusive.

Columns and labels:
[1] = system: Zika virus NS2B-NS3 protease; assay: Primary screen GU AMC qHTS for Zika virus inhibitors (AID 1347154); details: Zika NS2B-NS3 unlinked protease, AMC fluorogenic substrate; series mostly up to 54.1 µM; further: nearly all actives have a fitted effect of over 70% in size
Procedure, shortened: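 Unlinked Zika NS2B hydrophilic domain–NS3 protease complex at 25 nM in 10 mM Tris-HCl pH 8.0, 0.01% Tween 20, with an AMC peptide substrate. Fluorescence change (340/450 nm) over 15 min at room temperature, normalized to controls, fitted to 4-parameter Hill.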

[2] = biological target: Furin (Homo sapiens) (UniProt P09958); assay: Furin counterscreen qHTS for Zika virus inhibitors (AID 1347149); details: furin enzymatic counterscreen, fluorogenic substrate; series mostly up to 114 µM; further: nearly all actives have a fitted effect of over 70% in size; further: potency means the concentration at half of the fitted maximal effect;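 on activity change, negative = inhibition: purified recombinant full-length human furin enzyme at 5 nM; fluorescence gain from furin cutting a BOC-RVRR-AMC peptide substrate over 15 min; top concentration of the series differs between compounds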
Procedure, shortened: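 Fluorogenic cleavage of BOC-RVRR-AMC (2 microM final, Km ~15 µM) was monitored (ex 340, em 450 nm) at 37C after 15 min RT preincubation of 5 nM furin with compounds in HEPES pH 7.0 buffer with CaCl2 and Triton X-100. Percent inhibition was fitted to a 4-parameter Hill curve.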

[3] = Confirmatory screen GU Rhodamine qHTS for Zika virus inhibitors qHTS (AID 1347157); details: purified enzyme assay, Rhodamine110 substrate fluorescence, 15 min; series mostly up to 114 µM; further: nearly all actives have a fitted effect of over 70% in size
Procedure, shortened: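 Buffer 10 mM Tris-HCl pH 8.0, 0.01% Tween 20. Unlinked protease 25 nM; compound preincubation 15 min, RT, protected from light. Substrate Rhod110, 1.5 microM; ~15% conversion in 15 min.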

[4] = Confirmatory screen NINDS Rhodamine qHTS for Zika virus inhibitors (AID 1347161); details: purified enzyme assay, Rhodamine110 substrate fluorescence, 15 min; series mostly up to 64.7 µM; further: nearly all actives have a fitted effect of over 60% in size; further: potency means the concentration at half of the fitted maximal effect;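 on activity change, negative = inhibition: purified Zika NS2B-NS3 protease with linked NS2B cofactor domain and Rhodamine110 peptide substrate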
Procedure, shortened: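 qHTS dose-response: 25 nM linked protease, pH 8.0 Tris/Tween buffer, cpd titration, 15 min RT preinc, 1.5 microM Rhod110 peptide, 15 min reaction (~15% conversion), Ex480/Em540; 4-parameter Hill fit.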

[5] = Tertiary RLuc qRT-PCR qHTS assay for Zika virus inhibitors (AID 1347169); details: infected Vero cells, reporter luminescence, 48-72 h; series mostly up to 45.9 µM; further: top concentration of the series differs between compounds; nearly all actives have a fitted effect of over 55% in size
Procedure, shortened: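 Orthogonal cell-based infection assay using recombinant ZIKV-RLuc (Cambodian) in Vero cells; compound added prior to virus at MOI 1-2. Incubation lasts 48-72 hrs at 37 degrees C before live-cell Renilla substrate is added and luminescence measured.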

[6] = qHTS of pediatric cancer cell lines to identify multiple opportunities for drug repurposing: Confirmatory screen for Saos-2 cells (AID 1347127); details: Saos-2 osteosarcoma cell viability; further: potency means the concentration at half of the fitted maximal effect; nearly all actives have a fitted effect of over 60% in size
Procedure, shortened: (§1)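 Viability after 48 h compound treatment at 37C, 500-1,000 cells/well, read as ATP luminescence with CellTiter-Glo. Primary screens used 11-point (MIPE, 0.78 nM-46 µM) or 8-point (NPC, 0.59 nM-46 µM) final concentrations; follow-up screens used 11-point dilutions.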

[7] = qHTS of pediatric cancer cell lines to identify multiple opportunities for drug repurposing: Confirmatory screen for OHS-50 cells (AID 1347128); details: OHS-50 osteosarcoma cells viability; series mostly up to 45.9 µM;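 further: compound exposure lasted 48 h at 37 degrees C; nearly all actives have a fitted effect of over 55% in size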; further: potency means the concentration at half of the fitted maximal effect
Procedure, shortened: as §1

[8] = qHTS of pediatric cancer cell lines to identify multiple opportunities for drug repurposing: Confirmatory screen for SK-N-SH cells (AID 1347129); details: SK-N-SH neuroblastoma cell viability; series mostly up to 46.1 µM;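 further: cells exposed to compound for 48 h before viability read; nearly all actives have a fitted effect of over 60% in size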
Procedure, shortened: as §1

[9] = system: Zika virus NS2B-NS3 protease (unlinked complex); assay: Confirmatory screen GU AMC qHTS for Zika virus inhibitors (AID 1347153); details: Recombinant NS2B-NS3 protease, AMC substrate fluorescence; series mostly up to 57.1 µM; further: nearly all actives have a fitted effect of over 70% in size
Procedure, shortened: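 Unlinked enzyme 25 nM, Tris pH 8.0/0.01% Tween 20; cpd 15 min RT, dark; + AMC substrate 10 µM (Km 18.3 µM); 340/450 nm read at t0 and 15 min; % inhibition → 4-param fit.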

[10] = Vero cells viability qHTS for Zika virus inhibitors (AID 1347167); details: cytotoxicity counter-screen (Zika); series mostly up to 45.9 µM
Procedure, shortened: (§2)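 Cells seeded at 2.5 x 10^5 cells/mL in DMEM with 4% FBS and attached overnight at 37 degrees C, then exposed to compound for 24 to 48 hours. Viability read as ATP content by CellTiter Glo luminescence.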

[11] = HepG2 cells viability qHTS for Zika virus inhibitors (AID 1347168); details: Zika counter-screen; series mostly up to 45.9 µM
Procedure, shortened: as §2

Sequence of Furin (Homo sapiens) (P09958 whole entry, looked up): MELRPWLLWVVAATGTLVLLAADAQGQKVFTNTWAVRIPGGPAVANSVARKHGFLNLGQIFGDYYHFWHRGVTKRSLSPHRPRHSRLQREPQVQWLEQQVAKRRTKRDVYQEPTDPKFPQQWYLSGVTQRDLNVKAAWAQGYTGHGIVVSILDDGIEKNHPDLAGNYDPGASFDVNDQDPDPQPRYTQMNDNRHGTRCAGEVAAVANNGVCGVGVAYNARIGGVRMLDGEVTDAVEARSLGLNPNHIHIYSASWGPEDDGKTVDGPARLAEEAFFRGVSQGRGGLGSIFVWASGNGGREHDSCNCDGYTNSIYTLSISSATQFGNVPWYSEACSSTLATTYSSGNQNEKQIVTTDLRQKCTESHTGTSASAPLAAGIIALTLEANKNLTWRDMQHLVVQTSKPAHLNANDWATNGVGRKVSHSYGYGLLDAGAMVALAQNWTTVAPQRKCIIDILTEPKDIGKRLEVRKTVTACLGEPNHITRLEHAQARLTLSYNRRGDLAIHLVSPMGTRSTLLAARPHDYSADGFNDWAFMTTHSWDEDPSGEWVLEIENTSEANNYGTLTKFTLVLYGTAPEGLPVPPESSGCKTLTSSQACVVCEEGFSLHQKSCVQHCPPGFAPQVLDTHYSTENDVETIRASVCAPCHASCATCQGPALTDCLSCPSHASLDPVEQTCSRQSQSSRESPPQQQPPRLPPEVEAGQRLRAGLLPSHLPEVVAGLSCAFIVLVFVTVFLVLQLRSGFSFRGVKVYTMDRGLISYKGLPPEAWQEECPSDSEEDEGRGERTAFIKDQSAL

**Q.** With `O=C(O)/C=C/c1ccc(Cn2ccnc2)cc1` as the compound, how does the Potency [1] read?
**A.** Its Potency is “inactive”.

**Q.** For `c1ccc2[nH]ccc2c1`, which Potency [1] is on record?
**A.** Its Potency is “inactive”.

**Q.** For `O=c1[nH]c(=O)c2ccccc2o1`, which Potency [1] is on record?
**A.** The Potency was “inactive”.

**Q.** Which Potency [2] does the source give for `COc1ccccc1Oc1c(NS(=O)(=O)c2ccc(C(C)(C)C)cc2)nc(-c2ncccn2)nc1OCCO` here?
**A.** Its Potency is “inactive”.

**Q.** And the Potency [1]?
**A.** Its Potency is “inactive”.

**Q.** And the outcome [3]?
**A.** The outcome was “inactive”.

**Q.** What about the Potency [4] of the same compound?
**A.** Its Potency is “inactive”.

**Q.** And the activity change, negative = inhibition [5]?
**A.** The activity change, negative = inhibition was 14.1% [at 1.74 µM].

**Q.** With `CC(C)=CCC/C(C)=C/CO` as the compound, how does the Potency [1] read?
**A.** The Potency was “inactive”.

**Q.** For `CCN(CC)CC1CCCCN1CC(=O)N1c2ccccc2C(=O)Nc2cccnc21` (stereo not given), which Potency [1] is on record?
**A.** The Potency was “inactive”.

**Q.** Which results are given for `CC(=O)OCC(=O)[C@@]1(O)CC[C@H]2[C@@H]3CCC4=CC(=O)C=C[C@]4(C)[C@@]3(F)[C@@H](O)C[C@@]21C`?
**A.** Potency [6]: 11.7 µM (active); Potency [7]: 16.5 µM (active); outcome [8]: inactive; Potency [1]: inactive

**Q.** With `Cc1cccc(C)c1NC(=O)CC12CCCN1CCC2` as the compound, how does the Potency [1] read?
**A.** Its Potency is “inactive”.

**Q.** For `NS(=O)(=O)c1cc(C2(O)NC(=O)c3ccccc32)ccc1Cl` (stereo not given), which Potency [1] is on record?
**A.** The Potency was “inactive”.

**Q.** For `O=C(O)[C@@H]1[C@H]2C[C@H]3c4[nH]c5ccccc5c4CCN3C[C@@H]2CC[C@@H]1O`, which Potency [2] is on record?
**A.** The Potency was 21.5 µM (active).

**Q.** And the Potency [9]?
**A.** The Potency was “inactive”.

**Q.** What about the Potency [4] of the same compound?
**A.** The Potency was 12.4 µM (active).

**Q.** What about the outcome [10] of the same compound?
**A.** Its outcome is “inactive”.

**Q.** What about the outcome [11] of the same compound?
**A.** The outcome was “inactive”.

**Q.** What about the outcome [5] of the same compound?
**A.** The outcome was “inactive”.

**Q.** Which Potency [1] does the source give for `CN1CCCN=C1COC(=O)C(O)(c1ccccc1)C1CCCCC1` (stereo not given) here?
**A.** The Potency was “inactive”.

**Q.** With `O=C(O)COC(=O)Cc1ccccc1Nc1c(Cl)cccc1Cl` as the compound, how does the Potency [1] read?
**A.** The Potency was “inactive”.

**Q.** Which Potency [1] does the source give for `CC(=O)N[C@@H](Cc1ccc(O)cc1)C(=O)O` here?
**A.** The Potency was “inactive”.

**Q.** Which Potency [7] does the source give for `COc1cc(C(=O)NCCCCCC(=O)O)cc(OC)c1OC` here?
**A.** The Potency was “inactive”.

**Q.** And the outcome [8]?
**A.** Its outcome is “inactive”.

**Q.** What about the Potency [1] of the same compound?
**A.** Its Potency is “inactive”.

**Q.** For `CN1CC(=O)NC1=N`, which Potency [1] is on record?
**A.** The Potency was “inactive”.

**Q.** Which Potency [1] does the source give for `CC1(C)S[C@@H]2[C@H](N=CN3CCCCCC3)C(=O)N2[C@H]1C(=O)O` here?
**A.** The Potency was “inactive”.
